Assay results taken from PubChem BioAssay (EPA / NIEHS).
Inconclusive results are not listed. The source made the active and inactive calls. The calls were made as follows: active = hit-call score of the fitted dose curve at least 0.9, where 1 is the maximum; inconclusive = response in the unintended direction; inactive = score below 0.9.

target: Bile acid receptor (Homo sapiens) (UniProt Q96RI1); test: ATG_FXR_TRANS: Attagene TRANS-FACTORIAL HepG2 Assay for Farnesoid X Receptor (FXR) (AID 2282979); conditions: HepG2 Attagene TRANS FXR-GAL4 reporter transcription;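 also: hits raise reporter mRNA above DMSO so AC50 marks FXR activation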
Sequence (Q96RI1 whole entry, looked up, the tested form may be a part): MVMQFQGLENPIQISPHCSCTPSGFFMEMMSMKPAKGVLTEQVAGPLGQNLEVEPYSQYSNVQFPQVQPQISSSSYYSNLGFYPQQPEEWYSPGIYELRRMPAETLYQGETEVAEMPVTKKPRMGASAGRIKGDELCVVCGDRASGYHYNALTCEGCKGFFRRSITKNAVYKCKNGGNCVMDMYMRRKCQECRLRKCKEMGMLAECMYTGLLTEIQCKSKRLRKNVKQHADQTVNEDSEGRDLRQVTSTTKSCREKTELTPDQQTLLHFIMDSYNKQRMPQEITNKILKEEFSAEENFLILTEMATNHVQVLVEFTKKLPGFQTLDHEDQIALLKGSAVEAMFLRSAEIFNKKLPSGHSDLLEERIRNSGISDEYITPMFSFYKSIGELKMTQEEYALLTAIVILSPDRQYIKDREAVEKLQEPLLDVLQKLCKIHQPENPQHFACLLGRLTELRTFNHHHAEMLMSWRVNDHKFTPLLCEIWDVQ
Description: ATG_TRANS is a cell-based, multiplexed-readout assay that uses HepG2, a human liver cell line, with measurements taken at 24 hours after chemical dosing in a 24-well plate.ATG_FXR_TRANS is one of 30 assay component(s) measured or calculated from the ATG_TRANS assay. It is designed to make measurements of mRNA induction, a form of inducible reporter, as detected with fluorescence intensity signals by Reverse transcription polymerase chain reaction (RT-PCR) and Capillary electrophoresis technology.Data from the assay component ATG_FXR_TRANS was analyzed into 1 assay endpoint. This assay endpoint, ATG_FXR_TRANS, was analyzed in the positive analysis fitting direction relative to DMSO as the negative control and baseline of activity. Using a type of inducible reporter, measures of mRNA for gain-of-signal activity can be used to understand the reporter gene at the transcription factor-level as they relate to the gene NR1H4. Furthermore, this assay endpoint can be referred to as a primary readout, because this assay has produced multiple assay endpoints where this one serves a reporter gene function. To generalize the intended target to other relatable targets, this assay endpoint is annotated to the nuclear receptor intended target family, where the subfamily is non-steroidal.
Human liver HepG2 cells are transiently transfected with multiple reporter transcription units (MRTUs) in 6-well plates using FuGene 6 reagent (Roche; 3 ml FuGene/1 mg DNA). The MRTU constructs are regulated by a cis-regulating element (promoter). […] A major difference between the CIS and TRANS system is that in CIS activities of endogenous TFs are measured, whereas the TRANS assay evaluates changes in activities of exogenous, chimeric NR-Gal4 proteins. […] At the end of 24 hour incubation, total RNA was isolated using TriZol reagent (Invitrogen). The isolated RNA is then reverse-transcribed using oligo(dT) primer and Mo-MLV reverse transcriptase (Invitrogen) with DNAse I (Ambion) treatment for 30 min. The one-tenth of the produced cDNA was amplified by PCR using Taq DNA polymerase (Invitrogen) and two reporter sequence-specific primers. The PCR products were fluorescently labeled by primer extension with 6-arboxyfluorescein (6-FAM) 5'-labeled reporter sequence-specific primer (2 min at 95 C, 20 s at 68 C and 10 min at 72 C) and these products were digested with 5U of HpaI (New England Biolabs) for 2h at 37 C. The fragments were purified using Qiaquick PCR columns (Qiagen), analyzed on an ABI 3130xL genetic analyzer (Applied Biosystems) with peak positions identified by using a set of X-rhodamine (ROX)-labeled MapMarker1000 molecular weight standards (BioVentures). The raw capillary electrophoresis data was processed using Attagraph software (Attagene).

| SMILES | outcome | AC50 |
| --- | --- | --- |
| c1ccc(CCCc2ccncc2)cc1 | inactive |  |
| O=P(O)(O)Oc1ccccc1 | inactive |  |
| COCC(C)N (stereo not given) | inactive |  |
| O=C1CCCCCN1SSN1CCCCCC1=O | inactive |  |
| O=C(C(Cl)Cl)N1CCOC12CCCCC2 | inactive |  |
| CCCCCCCCc1ccc(Nc2ccc(CCCCCCCC)cc2)cc1 | inactive |  |
| CCCCCCOC(=O)C(C)CC (stereo not given) | inactive |  |
| C=C(C)C(=O)OCC(C)C | inactive |  |
| O=c1n(CCO)c(=O)n(CCO)c(=O)n1CCO | inactive |  |
| Nc1ccc(N)c(Cl)c1 | inactive |  |
| C(=CC=Nc1ccccc1)C=CNc1ccccc1 | inactive |  |
| COc1ccc([C@@H]2CC(=O)c3c(O)cc(O[C@@H]4O[C@H](CO[C@@H]5O[C@@H](C)[C@H](O)[C@@H](O)[C@H]5O)[C@@H](O)[C@H](O)[C@H]4O)cc3O2)cc1OC | inactive |  |
| C=COCCCC | inactive |  |
| CCOC(=O)N1CCC(=C2c3ccc(Cl)cc3CCc3cccnc32)CC1 | inactive |  |
| CCCCCCCCCCOS(=O)(=O)O | inactive |  |
| O=C1OC(=O)c2cc(Oc3ccc4c(c3)C(=O)OC4=O)ccc21 | inactive |  |
| C#CC1(O)CC[C@H]2[C@@H]3CCC4=CCCC[C@@H]4[C@H]3CC[C@@]21C (stereo not given in full) | inactive |  |
| O=[N+]([O-])C1(Br)COCOC1 | inactive |  |
| CCCCCCCCCCc1ccccc1 | inactive |  |
| CC/C=C\C/C=C\C/C=C\CCCCCCCC(=O)O | inactive |  |

| SMILES | outcome | AC50 |
| --- | --- | --- |
| CC(C)(C)c1ccc(OC(=O)c2ccccc2O)cc1 | inactive |  |
| O=C1Nc2ccccc2C1(c1ccc(O)cc1)c1ccc(O)cc1 |  | 10.5 µM (active) |
| O=C1CCCCCCCCCCCCCCCO1 | inactive |  |
| C=C1[C@H]2CC[C@@H]3[C@H]2C(C)(C)CCC[C@]13C | inactive |  |
| CCCCCC/C=C\CCCCCCCC(=O)O | inactive |  |
| O=Cc1ccc(CO)o1 | inactive |  |
| O=C(/C=C/C=C/c1ccc2c(c1)OCO2)N1CCCCC1 | inactive |  |
| CCc1c(C(=O)O)c(=O)cnn1-c1ccc(Cl)cc1 | inactive |  |
| CCN(CCC#N)c1ccc(N=Nc2c(Cl)cc([N+](=O)[O-])cc2Cl)cc1 | inactive |  |
| CCN(CCO)c1cccc(C)c1 | inactive |  |
| NC(=O)N=NC(N)=O | inactive |  |
| CC(=O)Oc1ccc(C(C)=O)cc1 | inactive |  |
| Nc1ccc(-c2ccc(F)cc2)cc1 | inactive |  |
| Cc1oncc1C(=O)Nc1ccc(C(F)(F)F)cc1 | inactive |  |
| Cc1cccc(N(C)C(=S)Oc2ccc3ccccc3c2)c1 | inactive |  |
| C/C=C\C/C=C/CCCCCCCCOC(C)=O | inactive |  |
| Cc1ccc(OC(=O)CC(C)C)cc1 | inactive |  |
| O=S(=O)(O)c1ccccc1C=Cc1ccc(-c2ccc(C=Cc3ccccc3S(=O)(=O)O)cc2)cc1 | inactive |  |
| Cn1c(=O)[nH]c2ncn(C)c2c1=O | inactive |  |
| O=C(O)CC(C(=O)O)C(CC(=O)O)C(=O)O (stereo not given) | inactive |  |
